# Compound activity deposited in PubChem BioAssay by National Center for Advancing Translational Sciences (NCATS).
# D2 PAM-1: positive allosteric modulators of human D2 dopamine receptor. HEK293 T-REx D2, calcium flux, EC20 dopamine potentiation. potentiation, % at 10 µM. 340,000 compounds, 0.34% hits;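 active = potentiation over 3 SD above the plate norm, cut at about 30% in these data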; note: 0% is about no effect
# Target sequence (P14416 whole entry, looked up): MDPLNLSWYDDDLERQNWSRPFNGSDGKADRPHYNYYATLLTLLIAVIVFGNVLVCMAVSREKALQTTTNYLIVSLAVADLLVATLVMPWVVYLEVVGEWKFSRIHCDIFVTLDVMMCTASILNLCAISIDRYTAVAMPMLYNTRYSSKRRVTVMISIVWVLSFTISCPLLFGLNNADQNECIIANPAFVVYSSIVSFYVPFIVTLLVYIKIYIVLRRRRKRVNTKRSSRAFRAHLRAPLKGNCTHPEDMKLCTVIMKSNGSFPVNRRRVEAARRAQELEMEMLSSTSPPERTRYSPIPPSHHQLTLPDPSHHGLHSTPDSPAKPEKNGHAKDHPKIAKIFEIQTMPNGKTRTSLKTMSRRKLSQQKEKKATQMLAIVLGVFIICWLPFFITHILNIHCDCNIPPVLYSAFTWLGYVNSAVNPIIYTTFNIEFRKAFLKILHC
#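 Using a no-wash calcium dye in inducible, force-coupled HEK293 Trex cells expressing D2, we tracked fluorescence each second for 180 s after compound, then for 180 s after EC20 dopamine to detect augmented signalling.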
# D2 ag-1: activates the human D2 dopamine receptor; activation, % (no concentration beside the values); DiscoveRx PathHunter D2 beta-arrestin, luminescence, 90 min; 100% = 57 uM dopamine signal; AID 624465; 360,000 compounds, 0.084% hits; in the data active = activation above about 40%
#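 Agonist mode: compounds alone added to overnight-plated D2 PathHunter cells for 90 min at 37 C, with 57 uM final dopamine (EC100) defining full response. Beta-arrestin recruitment detected by chemiluminescent reagent, read after 1 h at ambient temperature.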
# D2 antagonist: D2 dopamine receptor (human) antagonism. HEK293 TREx D2 cells, calcium flux, dopamine EC80. inhibition, % at 10 µM. 340,000 compounds, 2% hits. AID 485344; in the data active = inhibition above about 30%; inactive = below that, where a call was filed; note: 0% is about no effect
#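 Cells plated overnight at 30 C with tetracycline; no-wash calcium dye, 30–90 min RT; 10 s baseline; compound pinned; 180 s read; EC80 dopamine added; another 180 s read.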
# D2 ag-2: agonists of human D2 dopamine receptor. P14416. HEK293 T-REx D2 cells, calcium flux agonist mode. activation, % at 2 µM. 340,000 compounds, 0.53% hits;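 active = activation over 3 SD above normal in the single-dose calcium agonist read, cut at about 30% in these data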; note: 0% is about no effect
#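 In this primary screen, compounds producing a positive calcium signal within 180 s of addition to tetracycline-induced, force-coupled HEK293 Trex D2 cells are flagged; cells are dye-loaded with a no-wash calcium kit beforehand.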
# D2 PAM-2: potentiates the human D2 dopamine receptor allosterically; P14416; DiscoveRx D2 beta-arrestin cells, luminescence, 90 min; 100% = 57 uM dopamine signal; potentiation, % (test concentration not listed); 360,000 compounds, 0.23% hits; in the data active = potentiation above about 50%
#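 PathHunter D2 cells, attached overnight at 37 deg C, received compound in DMSO plus dopamine at EC20 (50 nM final) for 90 min at 37 deg C. Beta-arrestin recruitment was read as luminescence after 1 h with detection reagent at ambient temperature.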
# An asterisk follows results filed as active; ? = inconclusive; / = no result shown; ! = a repeat was not active. Hits are enriched below; roughly 2.4% of the tested compounds scored in any of these assays.
SMILES,D2 PAM-1,D2 ag-1,D2 antagonist,D2 ag-2,D2 PAM-2
O=C1CC(c2ccc(OCCCCCOc3ccc(C4CC(=O)NC4=O)cc3)cc2)C(=O)N1 (stereo not given),5,9,37*,0,8
CCN(CC)CCn1c(NC(=O)c2ccc(C(F)(F)F)cc2)nc2ccccc21,-31,-4,88*,-1,-26
CCN1CCN(CC(O)COc2cccc(OC)c2)CC1 (stereo not given),5,0,2,0,-12
COc1cc(C(=O)O/N=C(\N)Cc2ccc([N+](=O)[O-])cc2)cc(OC)c1OC,0,?,3,0,?
Cc1cc2c(cc1S(=O)(=O)N1CCN(c3cccc(C)c3C)CC1)OCC(=O)N2,-3,1,50*,1,1
C(=C\c1ccccc1)/CN1CCN(C(c2ccccc2)c2ccccc2)CC1,/,/,53*,/,/
COc1ccc(C(=O)NNC(=S)NC(=O)C(C)(C)C)cc1,-26,-1,62*,92*,-11
COc1cc(OC)cc(C(=O)OCC(=O)Nc2ccc3[nH]c(=O)[nH]c3c2)c1,4,1,36*,0,-1
Cc1ccc(NC(=O)C2CCCN(c3ncccn3)C2)cc1F (stereo not given),-7,-2,8,-1,-4
O=C(COc1ccccc1F)Nc1ccc(Cl)c(-c2nc3ccccc3[nH]2)c1,-12,/,/,1,/
COc1ccc(NS(=O)(=O)c2cccc(C(=O)NC3CCN(Cc4ccccc4)CC3)c2)cc1,-8,-1,16,0,-24
O=C(c1cc(-c2ccc(Br)cc2)n[nH]1)N1CCN(S(=O)(=O)c2ccc(Cl)s2)CC1,-11,/,/,0,/
COc1ccc(C(=O)/C=C2\Sc3ccccc3N2C)cc1,-1,-8,41*,-1,-13
CCc1nc2nc(C)c(NS(=O)(=O)c3ccc(F)cc3)c(=O)n2[nH]1,30,3,2,-2,-1
COc1ccc2ccccc2c1/C=N/NC(=O)c1ccc([N+](=O)[O-])cc1,-28,-1,71*,-2,-16
Cc1ccc(-c2cn3c(n2)sc2cc(C(=O)NC(C)C45CC6CC(CC(C6)C4)C5)ccc23)cc1 (stereo not given),-7,/,/,0,/
O=C(NCc1ccc(F)cc1)c1cc2cccc3c2n1CCS3,-5,/,/,1,/
O=C(NN=C1CCCC1)c1cc(-c2ccccc2)n[nH]1,5,-1,/,/,0
COc1ccccc1NC(=O)Nc1ccc(N2CCOCC2)cc1,-23,-2,4,0,-4
CN(CC(=O)Nc1cccc(S(=O)(=O)N2CCCCC2)c1)Cc1ccc(F)cc1,-18,0,32*,0,-15
Cc1ccc(NC(=O)c2nc[nH]c2C(=O)N2CCc3ccccc3C2)cc1,-25,-3,63*,0,-21
COc1ccc(S(=O)(=O)NCC2CCCO2)cc1NC(=O)c1ccccc1F (stereo not given),-3,-3,36*,0,-9
CCOC(=O)C1=C(CSc2nc(-c3ccncc3)ccc2C#N)OC(N)=C(C#N)C1c1ccc(OC)cc1 (stereo not given),0,6,17,0,18
COc1ccccc1C(=O)NCC(=O)N/N=C(\C)Cc1ccccc1,-1,-3,30*,0,-8
O=S(=O)(Nc1cccc(S(=O)(=O)N2CCOCC2)c1)c1cccs1,-11,-2,10,32*,-4
SMILES,D2 PAM-1,D2 ag-1,D2 antagonist,D2 ag-2,D2 PAM-2
COc1cc(OC)cc(C(=O)NC(=S)Nc2ccc(NC(=O)c3ccco3)cc2)c1,37*,1,-1,2,12
O=S(=O)(c1cccs1)N1CCN(C/C=C/c2ccccc2)CC1,-2,-2,-5,1,-20
O=C(c1cccs1)N1CCN(c2ccc(F)cc2)CC1,11,-2,-2,1,-8
COc1cc(S(=O)(=O)N2CCCCC2)ccc1NC(=O)c1ccncc1,3,-2,37*,0,-2
CCCC(=O)Nc1ccc(Oc2ccc(NC(=O)CCC)cc2)cc1,35*,0,-16,0,12
O=C1c2cccc(Cl)c2C(=O)N1c1ccccn1,/,-3,/,/,-2
Cc1cc(C)cc(NC(=O)CCCn2nc(C)c3c(C)n(-c4ccccc4)nc3c2=O)c1,33*!,-5,-19,1,-11
COc1ccc2oc(C)c(C(=O)c3ccc([N+](=O)[O-])cc3)c2c1,14,?,-2,19,84*
COc1ccc(Cc2noc(CN(C)CCN3CCc4ccccc4C3)n2)cc1OC,-23,-2,-32,2,-22
COC(=O)[C@H]1[C@H](c2ccccc2)[C@H](C(=O)OC)O[C@H]1c1ccccc1,/,-5,/,/,-9
Cc1cc2oc(C(=O)Nc3c(C)n(C)n(-c4ccccc4)c3=O)cc(=O)c2cc1C,-5,/,/,/,/
O=C(CSC1=Nc2ccccc2N=C(c2ccc(F)cc2)C1)NCc1ccccc1Cl,14,/,/,0,/
Cc1ccc(C(=O)NCC(=O)OCc2cc(=O)n3nc(C4CCCCC4)sc3n2)cc1,3,/,/,1,/
CCOC(=O)Cc1c(C)nc2c(-c3ccccc3)c(C)[nH]n2c1=O,34*,2,-10,0,-18
O=C(c1cc(F)ccc1F)C1CCCN(C(=O)CCN2CCCCO2)C1 (stereo not given),2,0,32*,1,-4
O=c1oc2cc(O)ccc2cc1-c1nc2c(s1)CCc1ccccc1-2,-24,1,80*,141*,15
CCCCN(C)CCCNC(=O)c1cn(C)c2ccc(S(=O)(=O)N(C)C3CCCCC3)cc2c1=O,7,0,34*,1,-16
COC(=O)c1ccccc1NC(=O)Nc1cccs1,-7,-2,38*,0,-24
Cc1ccc(NC(=S)NC(NC(=O)c2ccco2)C(Cl)(Cl)Cl)cc1 (stereo not given),-2,0,-3,1,-16
COc1ccc(CCNC(=O)Cn2cc(S(=O)(=O)Cc3cccc(Cl)c3)c3ccccc32)cc1OC,2,/,/,-1,/
Cc1cccc(N2CCN(C(=O)CCS(=O)(=O)c3ccc4c(c3)CC(=O)N4C)CC2C)c1 (stereo not given),-4,/,/,/,/
COc1ccc(CC(=O)NNC2=Nc3cccc4cccc2c34)cc1,-23,-2,27,0,-20
COc1ccc(NC(=O)c2c(-c3ccc(C)cc3)nnc3ccccc23)c(OC)c1,1,/,/,0,/
c1ccc(OCCCCN2CCCCC2)cc1,-14,-2,0,1,-12
COCCN1CCN(Cc2ccc(C(=O)NC(C)C)cc2)C(=O)C1=O,-1,/,/,-3,/
COc1ccc(-c2c(C)[nH]n3c(=O)c(Cc4ccccc4)c(C)nc23)cc1OC,-29,0,35*,-1,-18
CC(C)CN(c1ccccc1)S(=O)(=O)c1nnc(NC(=O)c2ccco2)s1,5,-2,68*,0,-30
Cc1ccc(CN2CCC(c3cc(-c4cccs4)n[nH]3)CC2)cc1,-21,1,70*,1,-18
